{"source": "PubChem BioAssay (NCI)", "note": "“And” between values parts separate entries of the source, which are not always exact repeats. Equal values may be shown once. This is part of a sample that, as a whole, favours compounds with a hit. Of some 83,000 tested, about 20% had one in any assay.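 Activity criterion: percent growth below 10, measured after cells in 96-well plates were exposed to a single compound concentration for 48 hours.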 The source made the active and inactive calls.", "data": [{"system": "OVCAR-3 ovarian", "experiment": "NCI-60 one-dose screen, 48 h (100 = growth as untreated, 0 = no growth, -100 = all killed)", "conditions": "10 µM", "experimental": "(§1) Growth inhibition of the OVCAR-3 human tumor cell line is measured as a screen for anti-cancer activity. Cells are grown in 96 well plates and exposed to the test compound for 48 hours. Compounds are tested at a single concentration, which is 10^-5 M for most compounds. The reported endpoint is percent growth (GI% or GIPRCNT), where numbers from 0 - 100% represent growth inhibition, and numbers from -100% - 0 represent cell death. For example, a value of 40 represents 60% growth inhibition. A value of 0 means no net growth occurred over the course of the experiment. A value of -40 indicates 40% of cells at the beginning of the experiment died by the end of the experiment. A value of -100 means all cells are dead at the end of the experiment.\n(§2) NCI-60 Human Tumor Cell Lines Screen was performed using the standard one-dose NCI protocol, which is described in more detail at https://dtp.cancer.gov/discovery_development/nci-60/default.htm.\n(§3) Compounds with GIPRCNT values below 10 were considered active. Activity score was based on GIPRCNT using the following formula: […]\n(§4) Score is 0 for GIPRCNT values of 100 or above, 50 for GIPRCNT values of 0, and 100 for GIPRCNT values of -100.", "values": [{"smiles": "CS/C(=C\\c1ccc(C(=O)c2ccc(C)cc2)n1C)S(C)=O", "note": "(stereo not given)", "growth": "114% (inactive)"}]}, {"system": "OVCAR-3 ovarian", "experiment": "NCI-60 one-dose screen, 48 h (100 = growth as untreated, 0 = no growth, -100 = all killed)", "conditions": "10 µM unless noted", "experimental": "as §1, §2, §3, §4", "values": [{"smiles": "OC1CCCN(Cc2ccccc2)C1", "note": "(stereo not given)", "growth": "113% (inactive)"}, {"smiles": "CCN(CC)CCNC(=O)c1ccc(NCN2C(=O)NC(c3ccccc3)(c3ccccc3)C2=O)cc1", "growth": "110% (inactive) and 98.8% (inactive)"}, {"smiles": "Clc1ccc2sc(-c3ccccc3)nc2c1", "growth": "98.6% (inactive)"}, {"smiles": "CCCCCCCCCCCCCCCCC(=O)O", "growth": "115% (inactive)"}, {"smiles": "Cc1ccc([N+](=O)[O-])cc1Br", "growth": "107% (inactive)"}, {"smiles": "COC(=O)c1cc(C(=O)OC)cc([N+](=O)[O-])c1", "growth": "120% (inactive)"}, {"smiles": "O=C1C=CC(=O)N1Cc1ccco1", "growth": "113% (inactive)"}, {"smiles": "CC1NC(C)c2ccc3ccccc3c2O1", "note": "(stereo not given)", "growth": "106% (inactive)"}, {"smiles": "O=P(O)(O)OC1C(OP(=O)(O)O)C(OP(=O)(O)O)C(OP(=O)(O)O)C(OP(=O)(O)O)C1OP(=O)(O)O.[Cu+2]", "note": "(stereo not given)", "growth": "123% (inactive)"}, {"smiles": "OCCCc1ccccc1", "growth": "109% (inactive)"}, {"smiles": "O=c1[nH]c(=O)n(C2OC(CO)C(O)C2O)cc1I", "note": "(stereo not given)", "growth": "117% (inactive) and 121% (inactive)"}, {"smiles": "O=[N+]([O-])c1cccc(N=Cc2ccccc2)c1", "growth": "122% (inactive)"}, {"smiles": "CC(=O)Oc1ccc(C2(c3ccc(OC(C)=O)cc3)C(=O)Nc3ccccc32)cc1", "growth": "-1.41% (active) and -3.11% (active)"}, {"smiles": "O=C(N=C1C(=O)C2(CCCCC2)C2(N=C(c3ccccc3)OC2=O)C12CCCCC2)c1ccccc1", "note": "(stereo not given)", "growth": "63.6% (inactive)"}, {"smiles": "CC(=O)c1cc2ccccc2o1", "growth": "114% (inactive)"}, {"smiles": "CC(C)(C)OC(=O)NCCc1ccc(N)cc1", "growth": "106% (inactive)"}, {"smiles": "COc1ccc(/C=N/NC(N)=S)cc1", "growth": "111% (inactive)"}, {"smiles": "CC(=O)Oc1ccc(C(c2ccc(OC(C)=O)cc2)c2ccccn2)cc1", "growth": "61.3% (inactive) and 71% (inactive)"}, {"smiles": "N#CC(=S)Nc1ccc(Cl)c(Cl)c1", "growth": "7.39% (active)"}, {"smiles": "Nc1ccc(O)c(C(=O)O)c1", "growth": "100% (inactive) and 101% (inactive) and 115% (inactive)"}, {"smiles": "CCOP(C)(=O)/C(Cc1ccc(OC)c(OC)c1)=N\\O", "note": "(stereo not given)", "growth": "111% (inactive)"}, {"smiles": "CCOC(=O)c1ccc(C(=N)N)cc1", "growth": "102% (inactive)"}, {"smiles": "CN(C)CC(CN(C)C)C(O)c1ccccc1", "note": "(stereo not given)", "growth": "115% (inactive)"}, {"smiles": "Nc1ccccc1SC(CC(=O)c1ccccc1)c1cccc([N+](=O)[O-])c1", "note": "(stereo not given)", "growth": "104% (inactive) and 66.5% (inactive)"}, {"smiles": "CCCCCc1cc[n+](CC(=O)c2ccccc2)cc1", "growth": "94.9% (inactive) and 105% (inactive)"}, {"smiles": "COc1ccc(COC=O)cc1", "growth": "109% (inactive)"}, {"smiles": "CCc1ccccc1-n1[nH]c(C)c(C=N)c1=O", "growth": "124% (inactive)"}, {"smiles": "CCC(=O)Oc1ccc(OCc2ccccc2)cc1", "growth": "95% (inactive) and 104% (inactive)"}, {"smiles": "CCOC(=O)c1csc(N)n1", "growth": "108% (inactive) and 107% (inactive)"}, {"smiles": "COc1ccc(/C=C/C(=O)O)cc1OC", "growth": "108% (inactive) and 104% (inactive)"}, {"smiles": "CCN(CC)C(CC(=O)c1ccccc1)C(=O)c1ccccc1", "note": "(stereo not given)", "growth": "92.5% (inactive)"}, {"smiles": "O=C1c2ccccc2CN1c1ccccc1", "growth": "108% (inactive)"}, {"smiles": "O=C(O)Cc1cc(=O)[nH]n(-c2ccccc2)c1=O", "growth": "110% (inactive)"}, {"smiles": "C/C=C/C(=O)OCCCCCCCCCCCC", "growth": "106% (inactive)"}, {"smiles": "COc1cc([C@@H]2c3cc4c(cc3[C@H](O)[C@H]3COC(=O)[C@@H]23)OCO4)cc(OC)c1OC", "growth": "29% (inactive) and -49.9% (active)"}, {"smiles": "CCOC(=O)C(N)Cc1cc(I)c(O)c(I)c1", "note": "(stereo not given)", "growth": "113% (inactive) and 102% (inactive)"}, {"smiles": "OCc1ccccc1F", "growth": "132% (inactive)"}, {"smiles": "O=C(O)c1cc(=O)[nH]c(=O)[nH]1", "growth": "114% (inactive) and 112% (inactive)"}]}, {"system": "OVCAR-3 ovarian", "experiment": "NCI-60 one-dose screen, 48 h (100 = growth as untreated, 0 = no growth, -100 = all killed)", "conditions": "100 µM", "experimental": "as §1, §2, §3, §4", "values": [{"smiles": "CS/C(=C\\c1ccc(C(=O)c2ccc(C)cc2)n1C)S(C)=O", "note": "(stereo not given)", "growth": "69% (inactive)"}]}]}
